ALDH1A1 block – qHTS Assay for Inhibitors of Aldehyde Dehydrogenase 1 (ALDH1A1) | Aldehyde dehydrogenase 1A1 (Homo sapiens), P00352 | Purified ALDH1A1, NADH fluorescence, propionaldehyde substrate | Potency, µM (highest dose often 75.3 µM), hits mostly inhibitors | actives 7.3% (n = 220,000)
Target sequence (P00352 whole entry, looked up): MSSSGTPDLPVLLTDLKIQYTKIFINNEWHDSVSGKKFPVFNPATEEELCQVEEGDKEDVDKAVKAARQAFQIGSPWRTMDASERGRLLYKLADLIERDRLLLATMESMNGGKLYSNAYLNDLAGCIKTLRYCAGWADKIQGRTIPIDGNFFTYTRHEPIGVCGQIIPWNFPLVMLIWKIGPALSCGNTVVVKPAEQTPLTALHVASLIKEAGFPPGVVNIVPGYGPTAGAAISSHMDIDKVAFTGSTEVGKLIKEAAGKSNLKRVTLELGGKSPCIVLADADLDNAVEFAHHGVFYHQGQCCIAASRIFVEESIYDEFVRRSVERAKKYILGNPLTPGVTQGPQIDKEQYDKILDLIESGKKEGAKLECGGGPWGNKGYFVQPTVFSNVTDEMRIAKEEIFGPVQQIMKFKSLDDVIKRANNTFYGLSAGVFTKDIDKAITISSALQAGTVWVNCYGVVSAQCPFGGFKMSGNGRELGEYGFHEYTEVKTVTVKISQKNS
HPGD block – qHTS Assay for Inhibitors of HPGD (15-Hydroxyprostaglandin Dehydrogenase); actives 4.3% (n = 150,000); purified HPGD, NADH fluorescence kinetic, PGE2 substrate; 15-hydroxyprostaglandin dehydrogenase [NAD(+)] (Homo sapiens), P15428; Potency, µM, usual class: inhibitors; AID 894, 2007
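NADH formation kinetics: reaction with 30 uM PGE2 and 1 mM NAD+ (final), 20 nM enzyme, Tris-HCl pH 8 with Tween 20, after 15 min compound preincubation at room temperature. Fluorescence change, last versus first of five reads.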
IMPase cell inh – qHTS Assay for Identifying the Cell-Membrane Permeable IMPase Inhibitors; inhibition (IP1 accumulation), % at 46.1 µM; 120,000 tested, under 10 active; CHO-M1 cells, IP1 accumulation, HTRF TR-FRET ratio; Inositol monophosphatase 1 (Rattus norvegicus), P97697; active means well fitted curve in the direction sought with a large enough effect in the signal ratio, not every such curve was filed as active; inconclusive means small, poorly fitted or top-dose-only effect, or a change in a side signal; inactive means no such curve, though single readings can be large or run the other way; the % refers to the signal ratio;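 further: cells stimulated with carbachol in lithium chloride buffer; higher means more IMPase inhibition seen as more IP1 and lower FRET ratio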
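Cellular IMPase inhibition is scored as a rise in cytosolic IP1, detected by competitive TR-FRET between d2-labelled IP1 and a europium anti-IP1 antibody. M1-expressing CHO cells were stimulated with carbachol for 30 min at 37C, with lithium (50 mM LiCl) present in the buffer.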
Hits are given with their value; i = inactive; ? = inconclusive; nt = no result given; [ ] = remark or other dose. This is a sample that favours compounds with a hit; in the whole collection about 9% have one here. Unless noted, the call rests on the fitted dose curve; in most records, active means well fitted inhibition curve with a large enough effect (not every such curve was filed as active); inconclusive means small, poorly fitted or top-dose-only effect, or another doubt; inactive means no such curve, though single readings can be large or run the other way.

SMILES	ALDH1A1 block	HPGD block	IMPase cell inh
CC(C)OC(=O)[C@@H]1CC[C@H](C)[C@@H](CCCC=O)O1	i	i	nt
CCC(C)(C(=O)NC1CCCCC1)N(C(=O)CC1NC(=O)NC1=O)c1c(C)n(C)n(-c2ccccc2)c1=O (stereo not given)	i	nt	nt
CCCCOc1ccc(CSc2nnc(C)n2N)cc1[N+](=O)[O-]	i	nt	nt
Cc1ccccc1-n1ncc(C(C)NC(=O)c2ccco2)c1C (stereo not given)	i	nt	nt
C=CCn1c(C)c(C(C)=O)c(N2CCN(c3ccccc3)CC2)nc1=S	28µM	i	i
Cc1cc(C)c(S(=O)(=O)N2CCCCC2)c(C)c1-n1ncnn1	i	i	i
Brc1ccc(-c2nnc3n2-c2ccccc2CC3)cc1	i	i	i
CCCC(O)(CCN(C)C)c1ccc(OC)cc1 (stereo not given)	10µM	i	i
CC1(C)[C@@H]2CC[C@@]1(CS(=O)(=O)Nc1ccccc1)C(=O)C2	i[13.5 µM]	i	nt
COc1cc(/C=C2/NC(=O)N(Cc3ccccc3F)C2=O)ccc1O	6.3µM	nt	nt
O=C(OC1Cc2c(O)cc(O)cc2OC1c1cc(O)c(O)c(O)c1-c1c(C2Oc3cc(O)cc(O)c3CC2O)cc(O)c(O)c1O)c1cc(O)c(O)c(O)c1 (stereo not given)	i	i	nt
O=C(CCNS(=O)(=O)c1cccc2nonc12)NC1CCCc2ccccc21 (stereo not given)	14µM	i	i
CCCn1nnc(NC(=O)/C=C/c2ccc(C(C)C)cc2)n1	14.1µM	nt	nt
CCCCC(=O)N(CCOC)c1nnc(-c2ccccc2C)s1	i	nt	nt
Cc1ccc(-c2csc3ncnc(SCc4ccc(C(=O)O)cc4)c23)cc1	i	nt	nt
O=C(/C=C(\c1ccccc1)n1cncn1)c1ccccc1	?	i	nt
CCOC(=O)N1CCN(C(=O)c2sc3nc(-c4ccc(F)cc4)cn3c2C)CC1	i	i	i
CC1CCCC(NC(=O)c2cn(C)c3ccc(S(=O)(=O)N4CCCC4)cc3c2=O)C1C (stereo not given)	5.6µM	i	i
c1ccc2c(c1)CC1(CCCC1)n1nnnc1-2	13µM	nt	i
Cc1ccc(C2(c3noc(CN(C)Cc4cnn(C)c4)n3)CCCC2)cc1	i	nt	nt
COc1cccc(-n2nc(-c3ccnn3-c3ccc(C)cc3)c(=O)n(C)c2=O)c1	40µM	i	i
Cc1c(NC(=S)NC(=O)c2cc3ccccc3o2)c(=O)n(-c2ccccc2)n1C	i	i	nt
C=CCOC(=O)NC(CC(=Nc1ccc(OC)cc1)C(=O)OC)c1ccccc1 (stereo not given)	?	i	nt
COc1cc(NS(=O)(=O)c2ccc(F)cc2)c(OC)cc1NC(C)=O	7.94µM	i	i
COC(=O)c1ccc(C2C(C#N)=C(N)Oc3cc(C)n(C)c(=O)c32)cc1 (stereo not given)	25.1µM	i	i
SMILES	ALDH1A1 block	HPGD block	IMPase cell inh
CN(CCO)c1ccc([N+](=O)[O-])cc1C(=O)O	22µM	i	i
CCOC(=O)c1c(NC(=O)c2cccs2)sc(C)c1CC	i	?	i
CCn1c(SCC(=O)Nc2ccccc2C)nc2nc3c(cc2c1=O)COC(C)(C)C3	14.1µM	nt	nt
N#C/C(=C/c1ccc(N2CCOCC2)o1)C(=O)NC1CCCCC1	6.3µM	nt	nt
O=C(NNS(=O)(=O)c1ccccc1[N+](=O)[O-])c1ccc(O)cc1	3.16µM	12.6µM	i
C=CCN1c2ccccc2[C@]23C[C@@H](C(=O)OC)N(S(=O)(=O)c4ccc(C)cc4)C2=NC(C(=O)OC)=C(C(=O)OC)[C@H]13	i[13.5 µM]	i	nt
CC(C)n1c(O)c(N=NC(=O)c2ccccc2NS(=O)(=O)c2cccs2)c2ccccc21	i	i	i
COCCCNC(=S)N(Cc1cccnc1)Cc1ccc(OC)c(OC)c1	i	i	i
Cn1c(-c2ccc(-c3ccccc3)cc2)c[nH]c1=S	i	nt	?
COCCNC(=S)N/N=C(\C)c1ccc(O)cc1	i	i	i
CC(C)(C)C(=O)NC(n1cnc2c(N3CCOCC3)ncnc21)C(Cl)(Cl)Cl (stereo not given)	i	nt	nt
CSc1ccc(S(=O)(=O)N(CC(=O)NN=C2CCN(C)CC2)c2ccc(C)cc2)cc1	5.01µM	nt	nt
CCCN(CCO)Cc1ccc(F)c(Br)c1	i	i	i
C[N+]1(C)CCc2cc(O)c(O)cc2[C@H]1Cc1ccc(O)c(O)c1	i[13.5 µM]	i	nt
CCC(=O)OCn1nnc2ccccc2c1=O	i	nt	nt
O=C(COC(=O)CN=C1NS(=O)(=O)c2ccccc21)Nc1ccccc1OC(F)F	i	nt	nt
CCOC(=O)c1cnc(SC2CC(=O)N(c3ccc(C)cc3)C2=O)nc1N (stereo not given)	?	i	i
CC(Sc1nc2ccccc2o1)C(=O)O (stereo not given)	i	i	i
O=C1NCC(O)=C1C=Nc1ccccc1O	i	nt	nt
Cc1ccc(S(=O)(=O)NCC(=O)OCN2C(=O)c3ccccc3C2=O)cc1	3.98µM	i	i
Cc1ccc2c(C)cc(=S)[nH]c2c1	i	nt	nt
CC(C)c1ccc(C(=O)CSc2ncn[nH]2)cc1	?	32µM	i
CCC1C(=NO)C(CC)C(c2ccccc2)NC1c1ccccc1 (stereo not given)	i	nt	nt
N#Cc1ccc(COn2nnc3ccccc32)cc1	i	nt	nt
O=C(COC(=O)c1ccccc1C(=O)c1ccccc1)NCc1ccc(F)cc1	i	nt	nt
SMILES	ALDH1A1 block	HPGD block	IMPase cell inh
COc1ccc(OCCN2C(=O)c3ccccc3C2=O)cc1	i	nt	nt
CCCCOc1ccc(-c2nn(-c3ccccc3)cc2C2NC(=O)NC(C)=C2C(=O)OCC)cc1 (stereo not given)	nt	nt	i
CC(C)c1ncc(S(=O)(=O)c2ccc(C(F)(F)F)cn2)c(N)n1	i	nt	nt
Cc1ccc(S(=O)(=O)Oc2ccc(/C=C(/NC(=O)c3ccccc3)C(=O)NCC(=O)O)cc2)cc1	5µM	nt	nt
CC(C)NC(=O)N1CCC2(CC1)CCN(C(=O)c1ccco1)CC2	?	i	nt
O=C(O)c1ccccc1/C=N/Nc1ccc(S(=O)(=O)N2CCCC2)cc1[N+](=O)[O-]	13µM	nt	nt
COc1ccc(Oc2ccc(N/C=C3/CCCC3=O)cc2)cc1	?	i	nt
Cc1nc(N2CCN(C(=O)CCC(=O)O)CC2)c2c(C)c(C)sc2n1	i	35µM	i
COc1cc(/C=N/NC(=O)c2cc(-c3ccco3)nc3ccccc23)cc(OC)c1O	22.4µM	nt	nt
CCCOC(=O)c1ccc(Nc2cc(C)nc3ncnn23)cc1	?	i	i
COCCn1c(SCC(=O)N2CCCc3ccccc32)nc2ccccc2c1=O	25.1µM	i	i
CC(=O)c1cc2c(cc1N(C(=O)Cn1nnc3ccccc31)C(C(=O)NCCC(C)C)c1cccnc1)OCO2 (stereo not given)	i	nt	nt
COc1cccc(NC(=O)/C(C#N)=C\c2cn(Cc3ccc(C)cc3)c3ccccc23)c1	nt	nt	i
COc1ccc(/C=C(\NC(=O)c2ccccc2Cl)C(=O)NCCCC(=O)O)cc1	i	nt	nt
O=C(C(=O)N1CCN(c2cccc(Cl)c2)CC1)N1CCCCC1	i	nt	nt
Cc1ccc(C(=O)Nc2ccc(Br)cc2)cc1S(=O)(=O)Nc1ccccn1	i	?	i
Cc1ccc(C(=O)NC=C(Cl)Cl)cc1	i	28.2µM	i
CCn1c(SCC(=O)Nc2ccc(OC)cc2)nc2nc3c(cc2c1=O)COC(C)(C)C3	2µM	nt	nt
CCCNC(=O)Nc1ccsc1C(=O)OC	i	nt	nt
O=C(Cc1ccccc1Cl)Nc1nc2ccccc2[nH]1	25µM	nt	nt
CC(C)NC(=O)N1CCCC2(CCN(C(=O)c3cccc(F)c3)CC2)C1	i	i	nt
CC(=O)C1=C(O)C(=O)N(c2ccc(S(N)(=O)=O)cc2)C1c1cccc([N+](=O)[O-])c1 (stereo not given)	i	nt	nt

Assay outcomes deposited in PubChem BioAssay by National Center for Advancing Translational Sciences (NCATS).
